# Laboratory results taken from article PMC7862700, “An all-to-all approach to the identification of sequence-specific readers for epigenetic DNA modifications on cytosine”.
# Assays:
# Assay in all cases: DAPPL (digital affinity profiling via proximity ligation, sequencing); 10 mM Tris-HCl pH 7.5, 50 mM NaCl, 1 mM DTT, 4% glycerol, room temperature, 30 min; GST-TFs on glutathione beads, 16-mer random dsDNA library, 0.1% formaldehyde crosslink after washing; high values mean tight binding
# Settings in all cases: protein: recombinant; tags: N-terminal GST; dsDNA, one strand shown
# ETV1 = ETV1 (Homo sapiens, UniProt P50549 1-477)
# Procedure, shortened: (§1)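 The binding signal reported is, for every hexamer, its read frequency for a factor over its read frequency for the tag-only sample. Reads came from pools of yeast-expressed, GST-fused human transcription factors on glutathione beads, barcoded with DNA and mixed with that sample, which were incubated with 200 nmole of a random double-stranded 16-mer DNA library in Tris/NaCl/DTT/glycerol buffer at room temperature for 30 min. After washing, the pools were crosslinked with 0.1% formaldehyde, proximity-ligated with BsaI/T4 ligase for 1 h at 37 °C, PCR-amplified and sequenced on an Illumina NextSeq500.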
# ERF = target: T1, ERF (Homo sapiens, UniProt P50548 1-548)
# T1 sequence: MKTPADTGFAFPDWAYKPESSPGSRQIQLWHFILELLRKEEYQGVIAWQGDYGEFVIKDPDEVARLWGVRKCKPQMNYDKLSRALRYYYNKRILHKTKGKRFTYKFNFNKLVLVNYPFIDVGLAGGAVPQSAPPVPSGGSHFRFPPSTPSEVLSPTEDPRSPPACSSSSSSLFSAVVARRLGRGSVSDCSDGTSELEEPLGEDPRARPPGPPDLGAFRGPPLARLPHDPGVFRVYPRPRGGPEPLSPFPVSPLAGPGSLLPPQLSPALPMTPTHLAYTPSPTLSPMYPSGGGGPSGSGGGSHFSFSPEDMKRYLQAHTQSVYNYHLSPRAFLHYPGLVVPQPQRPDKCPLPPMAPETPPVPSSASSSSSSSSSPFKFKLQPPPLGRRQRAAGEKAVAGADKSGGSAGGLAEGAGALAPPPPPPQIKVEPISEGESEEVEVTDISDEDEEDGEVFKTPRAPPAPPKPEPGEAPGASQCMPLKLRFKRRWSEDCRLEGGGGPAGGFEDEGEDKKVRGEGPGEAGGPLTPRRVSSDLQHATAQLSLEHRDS
# Procedure, shortened: as §1
# ETV3L = target: T2, ETV3L (Homo sapiens, UniProt Q6ZN32 1-361)
# T2 sequence: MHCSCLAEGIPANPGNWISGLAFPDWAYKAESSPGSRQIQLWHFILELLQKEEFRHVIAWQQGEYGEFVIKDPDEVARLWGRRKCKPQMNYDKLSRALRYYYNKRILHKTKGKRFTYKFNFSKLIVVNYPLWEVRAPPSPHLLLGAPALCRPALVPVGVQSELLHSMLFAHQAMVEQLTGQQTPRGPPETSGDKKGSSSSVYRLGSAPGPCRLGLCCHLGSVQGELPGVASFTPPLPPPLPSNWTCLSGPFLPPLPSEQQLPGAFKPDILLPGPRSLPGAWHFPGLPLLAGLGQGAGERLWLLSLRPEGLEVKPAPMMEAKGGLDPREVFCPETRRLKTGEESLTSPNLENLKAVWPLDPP
# Procedure, shortened: as §1
# ETS2 = target: T3, ETS2 (Homo sapiens, UniProt P15036 1-469)
# T3 sequence: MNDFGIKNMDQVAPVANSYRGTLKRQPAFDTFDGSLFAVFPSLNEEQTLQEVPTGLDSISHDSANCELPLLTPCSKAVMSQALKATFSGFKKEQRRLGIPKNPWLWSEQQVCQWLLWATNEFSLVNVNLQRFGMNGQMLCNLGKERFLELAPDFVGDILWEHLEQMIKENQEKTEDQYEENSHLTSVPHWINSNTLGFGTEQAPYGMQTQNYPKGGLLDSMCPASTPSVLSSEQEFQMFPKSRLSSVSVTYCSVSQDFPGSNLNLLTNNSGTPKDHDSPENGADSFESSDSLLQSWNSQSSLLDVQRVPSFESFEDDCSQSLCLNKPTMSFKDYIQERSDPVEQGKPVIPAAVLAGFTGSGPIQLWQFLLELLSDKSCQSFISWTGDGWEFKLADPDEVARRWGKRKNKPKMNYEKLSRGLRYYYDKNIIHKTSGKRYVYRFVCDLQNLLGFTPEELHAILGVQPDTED
# Procedure, shortened: as §1
# SPDEF = target: T4, SPDEF (Homo sapiens, UniProt O95238 1-335)
# T4 sequence: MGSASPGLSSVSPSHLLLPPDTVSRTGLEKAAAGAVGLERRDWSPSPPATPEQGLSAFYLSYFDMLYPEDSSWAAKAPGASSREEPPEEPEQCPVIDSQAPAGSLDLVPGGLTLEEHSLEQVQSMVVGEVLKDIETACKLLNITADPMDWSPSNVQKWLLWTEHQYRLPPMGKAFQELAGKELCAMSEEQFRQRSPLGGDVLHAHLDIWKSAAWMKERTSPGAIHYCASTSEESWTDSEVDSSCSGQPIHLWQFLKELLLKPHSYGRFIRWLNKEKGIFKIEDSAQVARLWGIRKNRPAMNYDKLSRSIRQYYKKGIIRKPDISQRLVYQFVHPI
# Procedure, shortened: as §1
# ETV7 = target: T5, ETV7 (Homo sapiens, UniProt Q9Y603 1-341)
# T5 sequence: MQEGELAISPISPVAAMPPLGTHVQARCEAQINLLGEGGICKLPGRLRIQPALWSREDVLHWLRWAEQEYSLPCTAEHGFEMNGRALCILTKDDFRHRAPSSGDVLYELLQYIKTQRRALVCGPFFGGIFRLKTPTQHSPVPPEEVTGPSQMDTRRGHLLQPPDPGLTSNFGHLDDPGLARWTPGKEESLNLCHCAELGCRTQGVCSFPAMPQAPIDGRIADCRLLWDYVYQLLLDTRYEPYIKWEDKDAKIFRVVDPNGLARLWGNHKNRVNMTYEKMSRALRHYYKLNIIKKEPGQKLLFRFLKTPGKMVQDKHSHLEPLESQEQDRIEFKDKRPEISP
# Procedure, shortened: as §1
# ELF5 = target: T6, ELF5 (Homo sapiens, UniProt Q9UKW6-2 1-255)
# T6 sequence: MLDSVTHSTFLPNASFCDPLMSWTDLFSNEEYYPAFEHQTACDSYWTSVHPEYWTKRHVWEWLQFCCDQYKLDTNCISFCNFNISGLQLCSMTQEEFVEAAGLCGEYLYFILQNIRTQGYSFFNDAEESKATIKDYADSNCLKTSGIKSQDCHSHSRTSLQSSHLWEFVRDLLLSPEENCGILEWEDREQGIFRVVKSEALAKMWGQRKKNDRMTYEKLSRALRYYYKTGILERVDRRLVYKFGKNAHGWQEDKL
# Procedure, shortened: as §1
# ETV3 = target: T7, ETV3 (Homo sapiens, UniProt P41162-2 1-143)
# T7 sequence: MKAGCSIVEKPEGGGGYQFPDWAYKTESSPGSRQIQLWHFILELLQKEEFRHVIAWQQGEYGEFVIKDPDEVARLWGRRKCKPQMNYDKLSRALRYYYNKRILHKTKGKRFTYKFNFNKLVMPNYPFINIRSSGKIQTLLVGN
# Procedure, shortened: as §1
# ETV6 = ETV6 (Homo sapiens, UniProt P41212 1-452)
# Procedure, shortened: as §1
# Chain of ETV1 (P50549 whole entry, the tested form may be a part): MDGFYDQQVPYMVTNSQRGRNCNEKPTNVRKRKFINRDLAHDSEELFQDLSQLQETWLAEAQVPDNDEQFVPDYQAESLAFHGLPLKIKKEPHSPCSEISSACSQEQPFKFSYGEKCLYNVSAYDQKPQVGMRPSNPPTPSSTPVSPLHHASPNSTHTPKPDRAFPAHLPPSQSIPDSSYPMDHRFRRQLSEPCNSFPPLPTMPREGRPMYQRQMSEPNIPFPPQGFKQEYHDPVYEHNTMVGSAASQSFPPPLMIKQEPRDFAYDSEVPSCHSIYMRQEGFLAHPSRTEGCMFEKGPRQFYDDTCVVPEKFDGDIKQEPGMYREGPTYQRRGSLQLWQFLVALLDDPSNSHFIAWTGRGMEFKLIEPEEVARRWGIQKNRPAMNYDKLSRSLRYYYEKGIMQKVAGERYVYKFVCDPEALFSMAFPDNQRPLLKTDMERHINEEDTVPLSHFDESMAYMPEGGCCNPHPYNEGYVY
# Chain of ETV6 (P41212 whole entry): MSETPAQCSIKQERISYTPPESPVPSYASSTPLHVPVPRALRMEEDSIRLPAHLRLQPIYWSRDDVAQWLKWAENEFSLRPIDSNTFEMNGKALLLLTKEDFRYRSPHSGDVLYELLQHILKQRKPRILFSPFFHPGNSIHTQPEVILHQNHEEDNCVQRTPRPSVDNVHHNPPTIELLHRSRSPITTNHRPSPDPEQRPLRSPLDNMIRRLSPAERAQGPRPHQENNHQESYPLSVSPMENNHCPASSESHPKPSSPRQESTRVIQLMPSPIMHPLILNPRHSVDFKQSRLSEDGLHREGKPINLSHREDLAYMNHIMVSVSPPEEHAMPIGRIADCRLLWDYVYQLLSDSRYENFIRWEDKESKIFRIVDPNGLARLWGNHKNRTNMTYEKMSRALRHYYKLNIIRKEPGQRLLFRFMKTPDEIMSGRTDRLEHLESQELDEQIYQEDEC
sequence,measurement,setting,value
CTGGTT,binding signal,ETV1,"1.3 fold enrichment (6-mer frequency, TF over GST control)"
same,binding signal,ERF,"1.2 fold enrichment (6-mer frequency, TF over GST control)"
same,binding signal,ETV3L,"1.35 fold enrichment (6-mer frequency, TF over GST control)"
same,binding signal,ETS2,"1.29 fold enrichment (6-mer frequency, TF over GST control)"
same,binding signal,SPDEF,"1.39 fold enrichment (6-mer frequency, TF over GST control)"
same,binding signal,ETV7,"1.28 fold enrichment (6-mer frequency, TF over GST control)"
same,binding signal,ELF5,"1.38 fold enrichment (6-mer frequency, TF over GST control)"
same,binding signal,ETV3,"1.45 fold enrichment (6-mer frequency, TF over GST control)"
same,binding signal,ETV6,"1.32 fold enrichment (6-mer frequency, TF over GST control)"
